Data reported in the supplement of paper PMC11732987, “Enantioselective OTUD7B fragment discovery through chemoproteomics screening and high-throughput optimisation” (Communications Chemistry, 2025).

Experiments:
Assay in all cases: log2 ratio of Biotin-Ahx-Ub-VS probe labelling (fragment/DMSO); higher = less target engagement (more negative = stronger competition), active = hit call of the paper (q ≤ 0.05, log2 ratio ≤ -1)
Conditions in all cases: compound concentration: 200 uM; treatment time: 3 h
USP34 = USP34 (UniProt Q70CQ2)
Method in brief: (§1)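 Labelled DUBs from HEK293T lysate were NeutrAvidin-enriched, digested with LysC and trypsin, and run by diaPASEF LC-MS/MS. Before that, each 495 µg sample in Tris/CHAPS/IGEPAL buffer with protease inhibitors was treated in triplicate with fragment at 200 µM or vehicle for 3 h, then with Biotin-Ahx-Ub-VS at 0.5 µM final for 1 h. Values are average log2 ratios of fragment over vehicle by unpaired t-test, based on global-median-normalised Spectronaut label-free quantities from proteins with ≥2 unique peptides.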

USP36 = molecular target: T1, USP36 (UniProt Q9P275)
T1 sequence (whole entry): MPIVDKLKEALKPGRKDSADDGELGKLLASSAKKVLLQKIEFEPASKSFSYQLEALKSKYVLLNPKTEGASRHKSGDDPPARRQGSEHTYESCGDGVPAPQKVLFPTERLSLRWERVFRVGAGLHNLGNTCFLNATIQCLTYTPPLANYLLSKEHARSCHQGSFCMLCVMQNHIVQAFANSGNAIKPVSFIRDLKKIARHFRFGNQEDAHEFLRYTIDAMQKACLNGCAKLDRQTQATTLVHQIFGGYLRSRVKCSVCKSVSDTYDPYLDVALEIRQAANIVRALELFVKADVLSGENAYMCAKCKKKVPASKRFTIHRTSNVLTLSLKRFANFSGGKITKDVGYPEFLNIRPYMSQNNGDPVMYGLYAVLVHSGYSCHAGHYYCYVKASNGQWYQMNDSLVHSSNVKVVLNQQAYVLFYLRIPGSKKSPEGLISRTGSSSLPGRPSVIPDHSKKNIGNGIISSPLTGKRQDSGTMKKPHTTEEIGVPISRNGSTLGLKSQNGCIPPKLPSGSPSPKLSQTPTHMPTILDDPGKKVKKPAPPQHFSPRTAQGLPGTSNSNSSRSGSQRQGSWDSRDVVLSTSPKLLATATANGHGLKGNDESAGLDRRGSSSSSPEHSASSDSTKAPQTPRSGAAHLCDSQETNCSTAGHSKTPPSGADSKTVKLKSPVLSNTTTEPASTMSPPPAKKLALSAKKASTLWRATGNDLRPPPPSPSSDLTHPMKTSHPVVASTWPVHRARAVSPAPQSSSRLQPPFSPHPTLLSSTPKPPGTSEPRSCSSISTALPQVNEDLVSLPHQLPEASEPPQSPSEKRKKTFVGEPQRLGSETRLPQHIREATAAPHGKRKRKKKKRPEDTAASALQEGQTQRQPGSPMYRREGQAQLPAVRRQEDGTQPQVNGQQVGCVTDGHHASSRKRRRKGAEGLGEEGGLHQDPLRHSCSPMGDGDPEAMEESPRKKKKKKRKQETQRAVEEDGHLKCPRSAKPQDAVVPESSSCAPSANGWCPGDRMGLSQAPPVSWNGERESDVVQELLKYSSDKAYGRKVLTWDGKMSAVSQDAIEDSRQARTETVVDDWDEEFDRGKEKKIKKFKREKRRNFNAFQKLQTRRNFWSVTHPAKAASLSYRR
Method in brief: as §1

USP38 = molecular target: T2, USP38 (UniProt Q8NB14)
T2 sequence (whole entry): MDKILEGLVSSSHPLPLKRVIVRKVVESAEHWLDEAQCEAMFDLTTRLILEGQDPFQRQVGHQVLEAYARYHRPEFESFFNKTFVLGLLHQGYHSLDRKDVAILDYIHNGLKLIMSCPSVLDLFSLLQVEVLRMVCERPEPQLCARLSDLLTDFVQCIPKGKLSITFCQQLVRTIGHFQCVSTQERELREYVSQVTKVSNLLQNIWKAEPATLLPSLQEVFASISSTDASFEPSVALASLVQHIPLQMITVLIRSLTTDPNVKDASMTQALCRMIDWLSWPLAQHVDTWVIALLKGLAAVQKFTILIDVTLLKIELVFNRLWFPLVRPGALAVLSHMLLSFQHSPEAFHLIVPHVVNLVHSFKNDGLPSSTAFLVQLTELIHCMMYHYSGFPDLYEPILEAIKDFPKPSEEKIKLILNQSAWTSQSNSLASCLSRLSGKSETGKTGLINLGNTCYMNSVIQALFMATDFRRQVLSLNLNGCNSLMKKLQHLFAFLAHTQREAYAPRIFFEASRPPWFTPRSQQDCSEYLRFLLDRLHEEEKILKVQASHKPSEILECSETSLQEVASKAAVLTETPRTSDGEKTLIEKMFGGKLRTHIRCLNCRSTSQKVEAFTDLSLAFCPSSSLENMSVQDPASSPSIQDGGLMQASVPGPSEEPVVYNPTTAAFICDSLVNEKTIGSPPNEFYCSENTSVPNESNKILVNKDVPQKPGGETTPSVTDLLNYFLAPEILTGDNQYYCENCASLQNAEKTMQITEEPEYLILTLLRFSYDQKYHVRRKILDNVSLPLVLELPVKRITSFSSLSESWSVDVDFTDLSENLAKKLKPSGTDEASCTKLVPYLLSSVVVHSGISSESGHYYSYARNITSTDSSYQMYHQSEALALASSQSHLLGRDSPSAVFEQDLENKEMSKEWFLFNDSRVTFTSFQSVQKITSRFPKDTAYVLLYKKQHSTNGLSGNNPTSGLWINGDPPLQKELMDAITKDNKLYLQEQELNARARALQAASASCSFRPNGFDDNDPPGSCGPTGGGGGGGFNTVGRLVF
Method in brief: as §1

USP39 = molecular target: T3, USP39 (UniProt Q53GS9)
T3 sequence (whole entry): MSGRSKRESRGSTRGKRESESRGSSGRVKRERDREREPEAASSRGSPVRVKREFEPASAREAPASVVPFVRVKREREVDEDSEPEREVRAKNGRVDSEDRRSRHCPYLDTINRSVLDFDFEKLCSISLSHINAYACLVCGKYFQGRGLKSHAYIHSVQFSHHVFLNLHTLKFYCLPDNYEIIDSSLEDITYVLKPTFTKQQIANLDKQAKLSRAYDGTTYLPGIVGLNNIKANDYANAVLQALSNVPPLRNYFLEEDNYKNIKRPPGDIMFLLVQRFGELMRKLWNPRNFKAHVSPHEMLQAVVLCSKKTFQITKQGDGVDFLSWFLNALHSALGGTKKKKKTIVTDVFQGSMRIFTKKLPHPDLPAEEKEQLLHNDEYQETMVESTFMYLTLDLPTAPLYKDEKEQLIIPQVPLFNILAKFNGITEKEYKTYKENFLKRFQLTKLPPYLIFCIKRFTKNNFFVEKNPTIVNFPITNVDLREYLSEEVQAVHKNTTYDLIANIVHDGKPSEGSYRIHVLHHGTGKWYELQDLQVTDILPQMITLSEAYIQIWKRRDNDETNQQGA
Method in brief: as §1

USP4 = molecular target: T4, USP4 (UniProt Q13107)
T4 sequence (whole entry): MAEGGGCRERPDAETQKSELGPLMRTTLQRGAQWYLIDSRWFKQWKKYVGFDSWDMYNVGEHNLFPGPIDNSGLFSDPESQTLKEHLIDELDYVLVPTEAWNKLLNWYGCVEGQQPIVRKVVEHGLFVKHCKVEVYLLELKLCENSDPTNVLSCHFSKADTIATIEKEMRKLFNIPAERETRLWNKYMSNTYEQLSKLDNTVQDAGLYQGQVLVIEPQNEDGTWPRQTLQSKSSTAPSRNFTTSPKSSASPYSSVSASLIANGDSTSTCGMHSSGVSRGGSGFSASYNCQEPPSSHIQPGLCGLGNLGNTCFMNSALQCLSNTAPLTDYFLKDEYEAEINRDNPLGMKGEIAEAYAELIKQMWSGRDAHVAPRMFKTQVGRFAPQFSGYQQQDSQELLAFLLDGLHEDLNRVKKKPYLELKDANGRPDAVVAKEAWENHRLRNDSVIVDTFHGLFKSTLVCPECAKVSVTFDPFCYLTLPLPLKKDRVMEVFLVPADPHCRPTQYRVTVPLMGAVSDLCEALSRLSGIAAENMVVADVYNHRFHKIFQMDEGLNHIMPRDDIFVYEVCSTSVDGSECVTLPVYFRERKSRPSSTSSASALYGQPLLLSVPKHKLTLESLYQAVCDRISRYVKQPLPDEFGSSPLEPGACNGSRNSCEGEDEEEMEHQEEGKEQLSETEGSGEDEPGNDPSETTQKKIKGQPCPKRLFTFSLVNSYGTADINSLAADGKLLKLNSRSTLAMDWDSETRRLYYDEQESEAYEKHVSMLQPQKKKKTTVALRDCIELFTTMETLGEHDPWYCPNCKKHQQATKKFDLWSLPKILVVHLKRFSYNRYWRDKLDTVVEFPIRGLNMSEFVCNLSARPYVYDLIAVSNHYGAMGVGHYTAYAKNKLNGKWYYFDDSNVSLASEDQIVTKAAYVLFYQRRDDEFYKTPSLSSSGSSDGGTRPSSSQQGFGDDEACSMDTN
Method in brief: as §1

Measured: log2 ratio of Biotin-Ahx-Ub-VS probe labelling

Sequence of USP34 (Q70CQ2 whole entry, the tested form may be a part): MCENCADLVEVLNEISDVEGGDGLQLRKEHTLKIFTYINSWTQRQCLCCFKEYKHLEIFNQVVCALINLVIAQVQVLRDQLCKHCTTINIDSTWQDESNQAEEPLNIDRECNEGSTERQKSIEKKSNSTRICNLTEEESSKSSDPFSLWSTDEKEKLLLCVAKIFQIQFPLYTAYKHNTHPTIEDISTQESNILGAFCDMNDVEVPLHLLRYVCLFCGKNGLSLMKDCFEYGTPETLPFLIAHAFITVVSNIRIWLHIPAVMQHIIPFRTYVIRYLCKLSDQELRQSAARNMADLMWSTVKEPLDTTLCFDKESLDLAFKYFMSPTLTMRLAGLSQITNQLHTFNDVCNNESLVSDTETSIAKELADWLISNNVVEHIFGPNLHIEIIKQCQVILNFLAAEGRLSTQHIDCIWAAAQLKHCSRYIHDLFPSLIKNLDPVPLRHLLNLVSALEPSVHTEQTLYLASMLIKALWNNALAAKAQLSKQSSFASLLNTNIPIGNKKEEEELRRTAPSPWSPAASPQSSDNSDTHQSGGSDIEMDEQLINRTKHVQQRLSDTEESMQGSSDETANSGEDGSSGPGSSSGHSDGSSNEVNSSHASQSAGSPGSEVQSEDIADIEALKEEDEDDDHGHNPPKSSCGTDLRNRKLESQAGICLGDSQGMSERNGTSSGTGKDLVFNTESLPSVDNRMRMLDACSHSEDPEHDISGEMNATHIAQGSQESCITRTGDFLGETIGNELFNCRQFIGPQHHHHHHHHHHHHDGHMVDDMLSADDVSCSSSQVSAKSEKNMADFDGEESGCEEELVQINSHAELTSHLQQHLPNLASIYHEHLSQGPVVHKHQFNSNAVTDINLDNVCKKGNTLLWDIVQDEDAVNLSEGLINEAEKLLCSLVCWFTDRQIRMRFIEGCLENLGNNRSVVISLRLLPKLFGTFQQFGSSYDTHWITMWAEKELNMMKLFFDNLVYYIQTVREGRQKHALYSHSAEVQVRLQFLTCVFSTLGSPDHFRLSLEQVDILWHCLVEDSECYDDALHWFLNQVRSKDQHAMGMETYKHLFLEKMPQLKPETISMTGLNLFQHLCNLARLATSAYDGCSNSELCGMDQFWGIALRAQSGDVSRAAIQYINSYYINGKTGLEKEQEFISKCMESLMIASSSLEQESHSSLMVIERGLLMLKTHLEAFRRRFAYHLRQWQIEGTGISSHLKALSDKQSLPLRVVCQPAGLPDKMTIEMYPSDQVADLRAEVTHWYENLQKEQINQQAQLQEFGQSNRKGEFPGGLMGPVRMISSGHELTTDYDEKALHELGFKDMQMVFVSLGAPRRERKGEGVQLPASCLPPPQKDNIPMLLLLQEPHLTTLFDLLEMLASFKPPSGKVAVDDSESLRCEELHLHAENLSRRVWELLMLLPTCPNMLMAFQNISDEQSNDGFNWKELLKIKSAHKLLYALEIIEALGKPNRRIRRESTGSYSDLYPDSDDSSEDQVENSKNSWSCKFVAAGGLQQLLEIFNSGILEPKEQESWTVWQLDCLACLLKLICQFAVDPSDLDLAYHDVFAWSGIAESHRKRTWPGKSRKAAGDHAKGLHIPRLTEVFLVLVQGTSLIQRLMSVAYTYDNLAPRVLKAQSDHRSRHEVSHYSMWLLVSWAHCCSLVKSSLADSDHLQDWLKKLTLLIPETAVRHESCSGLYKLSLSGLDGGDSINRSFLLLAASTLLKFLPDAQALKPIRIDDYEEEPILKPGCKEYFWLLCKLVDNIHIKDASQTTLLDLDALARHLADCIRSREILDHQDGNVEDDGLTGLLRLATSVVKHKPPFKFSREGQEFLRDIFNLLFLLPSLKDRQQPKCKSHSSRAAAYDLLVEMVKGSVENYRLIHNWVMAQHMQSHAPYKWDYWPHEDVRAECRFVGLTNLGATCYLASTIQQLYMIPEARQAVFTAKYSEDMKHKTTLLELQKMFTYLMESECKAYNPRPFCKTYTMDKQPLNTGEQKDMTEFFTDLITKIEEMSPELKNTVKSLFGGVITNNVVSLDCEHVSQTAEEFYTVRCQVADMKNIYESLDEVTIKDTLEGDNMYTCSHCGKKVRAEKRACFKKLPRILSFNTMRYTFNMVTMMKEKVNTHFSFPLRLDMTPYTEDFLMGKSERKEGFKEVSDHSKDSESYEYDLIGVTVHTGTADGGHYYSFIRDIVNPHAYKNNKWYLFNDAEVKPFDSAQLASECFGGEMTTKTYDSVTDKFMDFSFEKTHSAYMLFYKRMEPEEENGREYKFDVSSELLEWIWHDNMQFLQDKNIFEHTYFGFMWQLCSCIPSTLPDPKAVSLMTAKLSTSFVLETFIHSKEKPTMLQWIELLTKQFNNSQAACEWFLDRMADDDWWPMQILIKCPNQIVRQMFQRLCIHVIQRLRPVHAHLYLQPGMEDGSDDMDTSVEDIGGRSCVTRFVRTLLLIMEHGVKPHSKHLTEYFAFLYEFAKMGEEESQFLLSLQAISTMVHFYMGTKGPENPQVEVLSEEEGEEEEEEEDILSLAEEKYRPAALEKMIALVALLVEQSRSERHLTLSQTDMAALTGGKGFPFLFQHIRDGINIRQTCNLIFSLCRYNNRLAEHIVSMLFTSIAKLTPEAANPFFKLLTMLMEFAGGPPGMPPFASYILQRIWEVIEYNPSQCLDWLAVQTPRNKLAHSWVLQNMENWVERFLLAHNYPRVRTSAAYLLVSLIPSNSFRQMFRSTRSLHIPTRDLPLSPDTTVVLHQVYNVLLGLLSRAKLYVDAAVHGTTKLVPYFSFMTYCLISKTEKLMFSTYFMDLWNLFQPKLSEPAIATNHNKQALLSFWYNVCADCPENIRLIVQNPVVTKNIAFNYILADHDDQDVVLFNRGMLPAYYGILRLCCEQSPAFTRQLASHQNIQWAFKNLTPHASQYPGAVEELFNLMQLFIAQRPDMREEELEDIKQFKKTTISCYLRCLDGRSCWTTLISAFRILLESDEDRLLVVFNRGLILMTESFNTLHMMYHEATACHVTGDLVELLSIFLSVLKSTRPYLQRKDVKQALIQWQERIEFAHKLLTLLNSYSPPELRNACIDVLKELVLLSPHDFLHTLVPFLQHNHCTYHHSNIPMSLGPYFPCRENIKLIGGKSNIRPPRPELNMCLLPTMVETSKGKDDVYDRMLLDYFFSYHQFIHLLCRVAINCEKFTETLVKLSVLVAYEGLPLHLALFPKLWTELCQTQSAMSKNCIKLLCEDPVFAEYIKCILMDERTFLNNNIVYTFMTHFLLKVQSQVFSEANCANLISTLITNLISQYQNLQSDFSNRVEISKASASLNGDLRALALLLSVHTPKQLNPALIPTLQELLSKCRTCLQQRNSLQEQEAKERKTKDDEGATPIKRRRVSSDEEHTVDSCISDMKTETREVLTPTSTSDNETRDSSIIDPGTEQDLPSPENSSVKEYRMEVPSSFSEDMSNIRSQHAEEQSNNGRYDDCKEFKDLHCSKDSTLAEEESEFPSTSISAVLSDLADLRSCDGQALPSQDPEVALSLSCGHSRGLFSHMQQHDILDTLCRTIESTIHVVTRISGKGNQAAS

Cc1cc(Cl)ccc1NC(=O)CCl
inactive: USP34 -0.254 | USP36 -0.182 | USP38 -0.0702 | USP39 0.072 | USP4 -0.0162
